From PubChem
PP1 inh – counter-screen for PP5 inhibitors: inhibitors of human PP1-alpha | inhibition, % at 6.7 µM | 0.9% of 320,000 active | purified PP1alpha, OMFP fluorescence | P62136;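 active = inhibition above the mean inhibition of all tested compounds plus 3 SD, computed separately for each screening campaign, cut at about 15% in these data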
ALR H2O2 inh – inhibitors of human sulfhydryl oxidase ALR | P55789 | purified ALR, DTT oxidation, H2O2 HRP-luminol luminescence | inhibition, % (test concentration not listed) | 3.8% of 290,000 active;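 active = mean replicate inhibition above about 79%, with every replicate also reaching it, limit read from the data; inconclusive = only one of the two criteria met; inactive = mean below limit and not every replicate reaching it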
CSC inhib – blocks cancer stem cells; cancer stem cell-like cells viability, luminescence; inhibition, % at 7.5 µM; 1.1% of 300,000 active; in the data active = inhibition above about 75%; inconclusive = no clear call, values can overlap the other calls; tested in HMLE shEcad cells
PP5 inh – blocks human protein phosphatase 5 activity | P53041 | purified PP5c, OMFP substrate fluorescence | 0.18% of 320,000 active | inhibition, % at 6.7 µM;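 active = inhibition above the campaign's mean inhibition across all tested compounds plus 3 SD, cut at about 9.5% in these data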;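 also: 0% = DMSO only and 100% = 100 µM cantharidin control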
Target sequence (P53041 whole entry, looked up): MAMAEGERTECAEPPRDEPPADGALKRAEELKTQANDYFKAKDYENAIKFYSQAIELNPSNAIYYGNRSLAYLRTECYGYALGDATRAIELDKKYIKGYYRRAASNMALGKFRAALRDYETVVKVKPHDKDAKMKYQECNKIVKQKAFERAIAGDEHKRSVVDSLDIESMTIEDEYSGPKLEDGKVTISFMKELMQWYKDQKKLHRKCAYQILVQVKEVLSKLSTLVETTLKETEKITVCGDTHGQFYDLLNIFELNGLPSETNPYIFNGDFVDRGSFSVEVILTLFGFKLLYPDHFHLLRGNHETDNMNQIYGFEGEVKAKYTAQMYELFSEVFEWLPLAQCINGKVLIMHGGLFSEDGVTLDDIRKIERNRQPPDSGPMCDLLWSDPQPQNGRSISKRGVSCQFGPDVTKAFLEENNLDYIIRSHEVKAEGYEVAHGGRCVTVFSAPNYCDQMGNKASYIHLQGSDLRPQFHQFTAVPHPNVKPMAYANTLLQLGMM
Calb FLC – affects C. albicans growth with fluconazole; C. albicans CaCi-2 (fluconazole-resistant clinical isolate) + fluconazole, Alamar Blue growth, 48 h; growth inhibition, % (concentration not given with the values); 0.57% of 300,000 active; AID 1979;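 active = growth inhibition above about 58% in most replicates, limit read from the data, passing the limit was not always enough; inconclusive = exactly half the replicates above a set limit; inactive = most replicates below a set limit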;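 also: all wells also contain fluconazole at 8 µg/ml as a sub-toxic cotreatment; 0% = median of DMSO wells and 100% = median of geldanamycin control wells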
An asterisk follows results filed as active; ? = inconclusive; . = not tested or not shown. An excerpt weighted towards active compounds, which were near 5.4% of everything screened.

SMILES	PP1 inh	ALR H2O2 inh	CSC inhib	PP5 inh	Calb FLC
CC(=O)O[C@@H]1[C@@H](O)[C@@H](O)[C@H](Oc2c(-c3ccc(O)cc3)oc3c(CC=C(C)C)c(O)cc(O)c3c2=O)O[C@H]1C	0	.	1	4	1
CCN(CC)c1ccc(NC(=O)c2nc3nc(C)cc(C(F)F)n3n2)cc1	0	99*	-7	-3	14
CSc1ccc(NC(=O)CSc2nc3[nH]c(=O)cc(O)c3s2)cc1	8	99*	-9	2	.
COc1ccccc1NC(=S)NNC(=O)c1ccc(O)cc1	0	99*	-2	0	-3
CC1CCN(C(=O)c2ccc(-c3ccccc3Cl)o2)CC1	5	.	-2	1	-2
O=C(N[C@@H](Cc1ccccc1)C(=O)CCl)OCc1ccccc1	0	97*	42	0	.
O=C(CNC(=O)c1ccc(Br)o1)Nc1ncccc1O	-5	-29	-17	-2	-2
Oc1cccc(Nc2ccccc2)c1	-3	99*	0	1	.
Cc1ccc(CNC(=O)CN2C(=O)COc3ccc(C)cc32)cc1	1	-5	-9	4	-25
O=C(Nc1ccccc1)Nc1nnc(-c2ccccc2)o1	-2	-4	-10	2	5
COC(=O)C1=C(C)N(Cc2ccccc2)C(=NCCc2c[nH]c3ccccc23)N[C@H]1c1ccccc1	.	0	30	.	.
COC(=O)CCC(=O)OC1(C)C(=O)C2=CN(CCCCO)C(c3ccc(OC)cc3)=CC2=C(Br)C1=O (stereo not drawn)	3	.	-2	9	21
CCn1c(SCC(=O)N/N=C/c2cc(OC)c(O)c(OC)c2)nc2ccccc21	1	99*	-5	3	6
COc1ccc(Br)cc1CNc1ccc(O)cc1	4	98*	12	6	.
O=C(c1cc(Cl)ccc1F)N1CCCC(Nc2ccc3c(c2)OCCO3)C1 (stereo not drawn)	-2	97*	-16	2	-1
CCOC(=O)C(=NCCCN(C)C)NNc1ccc(Br)cc1	-6	99*	18	2	?
COCCNC(=O)Nc1ccc2c(c1)N(C)C(=O)c1ccccc1S2	-2	96*	-11	4	8
N#Cc1ccc(-c2nc3cc(Cl)ccc3c(=O)n2O)cc1	7	3	22	2	101*
O=C(N1CCCCC1)N1CCN(c2ccc(Cl)cc2)CC1	-2	98*	-23	0	-9
CCN(CC)c1ccc(C2C(C(=O)OC)=C(C)NC(C)=C2C(=O)OC)cc1	3	99*	8	1	-14
Cc1cc(C)n2nc(SCC(=O)N3CCN(c4ccccc4)CC3)nc2n1	.	98*	6	.	.
COc1cc(OC)c(C2SCCS2)c(OC)c1	3	99*	-10	0	-2
CCc1ccc(CNc2ccc(O)cc2)cc1	7	84*	14	9	?
[O-][N+]1=c2ccc(Nc3ccccc3)cc2=NC12CCCCC2	-7	-33	80*	7	108*
CC(=O)Nc1cccc(NC(=O)CSc2ccc(-c3ccco3)nn2)c1	2	?	-5	1	-2
SMILES	PP1 inh	ALR H2O2 inh	CSC inhib	PP5 inh	Calb FLC
COc1ccc(OC)c(/C=N/n2c(-c3n[nH]c4c3CCC4)n[nH]c2=S)c1	-2	.	-8	-2	1
CN(CC(=O)Nc1cccc(F)c1)C(=O)c1cn(-c2ccccc2)nc1-c1ccc(Cl)cc1	0	-9	102*	7	.
CC(=O)Nc1ccc(NC(C)=O)s1	-6	87*	1	-1	-8
O=C(Nc1ccc(-c2csc(Nc3ccc(Cl)cc3)n2)cc1)c1cc([N+](=O)[O-])cc(C(F)(F)F)c1	-3	2	149*	2	-3
CC(OC(=O)c1cc(=O)c2ccccc2o1)C(=O)Nc1ccc(N(C)C)cc1 (stereo not drawn)	-4	.	.	0	.
O=C(NNC(=O)c1cc(-c2ccccc2)nn1-c1ccccc1)c1ccccc1	7	-17	-2	1	-16
O=C(CSc1nc2ccccc2s1)NC1CCCC1	0	99*	-10	0	17
O=C(NCN1C(=O)C2C3C=CC(C3)C2C1=O)Nc1cccnc1 (stereo not drawn)	-3	-17	4	-3	-3
Brc1cnc2nc[nH]c2c1	-5	-9	-12	-1	-16
CC(=O)c1c(C)[nH]c(C(=O)CSc2nnc3ccccn23)c1C	-4	-8	6	3	9
Cc1cc(C(=O)Nc2nc3c(s2)CCCC3)no1	1	96*	-15	1	11
O=C(Nc1nnc(-c2ccccn2)o1)c1ccc(Br)cc1	11	8	11	1	98*
O=C(CNC(=S)N(CCCN1CCOCC1)Cc1cccs1)NC1CCCCCCC1	-3	-8	-9	-2	-2
c1ccc2sc(-c3ccncc3)nc2c1	1	-5	-4	-1	-1
Cc1ccc(NC(=O)C(NC2CCCc3ccccc32)c2ccccc2)c([N+](=O)[O-])c1 (stereo not drawn)	2	-7	31	3	7
COc1ccc(NC(=O)CN2C(=O)C(=O)N(C3CCCC3)C2=O)c(OC)c1	.	-2	-11	.	.
O=C(Nc1ccc(S(=O)(=O)Nc2cnc3ccccc3n2)cc1)c1ccc([N+](=O)[O-])cc1Cl	4	-14	-6	7	-1
O=C(CSc1nnc(-c2ccccn2)o1)Nc1ccccc1Cl	1	99*	4	3	-13
CCn1c(SCC(=O)N2CCCCC2)nc2c(c1=O)SC(C)C2 (stereo not drawn)	0	18	2	3	-5
COc1cccc(-c2sc3ccccc3c2-c2ccc(OCCN(C)C)cc2)c1	.	-11	104*	.	.
O=C(c1ccoc1)N1CCC2(CC1)Oc1ccc(F)cc1C(=O)C21CC(c2ccccc2)=NO1 (stereo not drawn)	3	3	0	4	92*
O=C(NC1CCCCCC1)c1ccc[nH]c1=S	1	92*	3	1	-7
CCOc1ccc(Nc2ccc([N+](=O)[O-])c3nonc23)cc1	3	19	9	0	71
COc1ccc(C2=NN(C(=O)COC(=O)c3ccc(NC(=O)CC#N)cc3)C(c3ccco3)C2)cc1 (stereo not drawn)	16*	-6	67	2	.
Cc1ccc(NC(=O)c2cccc(N3C(=O)C4C5C=CC(C5)C4C3=O)c2)cc1C (stereo not drawn)	.	-18	14	.	7
SMILES	PP1 inh	ALR H2O2 inh	CSC inhib	PP5 inh	Calb FLC
CC(C)c1nnc(NC(=O)C2CCCCC2)s1	1	0	-3	-2	3
CC1CC(C)CN(C(=O)c2cc3ccccc3o2)C1 (stereo not drawn)	-4	8	4	6	-4
COc1ccc(OCc2n(CC(=O)OC3CC(C)CCC3C(C)C)c3ccccc3[n+]2C)cc1 (stereo not drawn)	16*	-5	58	2	-1
CC(C)c1nnc(NC(=O)c2nc(S(=O)(=O)Cc3ccccc3)ncc2Cl)s1	1	98*	.	2	-2
O=c1oc(-c2ccccc2Cl)nc2ccsc12	-1	23	6	2	2
Cc1ccsc1C=Nc1ccc(O)cc1	11	96*	16	8	21
CC(C)(O)/C=C1/Oc2ccccc2C1N1CCCCC1 (stereo not drawn)	-4	2	-5	1	-14
Cc1cc(SCC(=O)c2cccs2)n2nc(C)c(-c3ccc(Cl)cc3)c2n1	-4	54	78*	2	3
O=C(NNS(=O)(=O)c1ccc([N+](=O)[O-])cc1)c1ccc2ccccc2c1O	.	98*	1	.	32
CCOC(=O)/C(=C/C=C1\Sc2cc(OCC)c(OCC)cc2N1CC)C(C)=O	-7	92*	-5	3	-30
CN(C)c1ccc(NC(=O)CSc2nnc(C3CCCCC3)n2N)cc1	0	99*	-8	3	-44
